Test results as given in PubChem BioAssay AID624256 (NMMLSC, 2012).
The campaign covered roughly 360,000 compounds. About 3,700 (1%) were called active. Inconclusive results (about 2%) are left out.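 How the source made its calls: active means normalized GFP-positive differentiation at or above the plate's own cutoff, the solvent-only control mean plus 3 SD; inconclusive means no clear call, values can overlap the other calls; inactive means the rest.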 Many of the other results were omitted from the sample, so actives are more common in it than they were.

assay: induction of myeloid progenitor differentiation, primary screen, cell-based, flow cytometry, MLPCN library (AID 624256); conditions: ER-HoxA9 myeloid progenitors, lysozyme-GFP differentiation, at 10 µM; GFP+ MAC1+ double positive: measured here: differentiation confirmed by MAC1 staining, stronger effect = higher value; normalized GFP-positive differentiation: stronger effect = higher value;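 on GFP+ MAC1+ double positive: cells exposed to compound for four days before flow analysis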;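 on normalized GFP-positive differentiation: cells exposed to compound for four days before flow analysis; 0% = DMSO wells and 100% = fulvestrant positive control at 5 µM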

| SMILES | GFP+ MAC1+ double positive [%] | outcome | normalized GFP-positive differentiation |
| --- | --- | --- | --- |
| CCCCCCN1CCN(C2CN(Cc3cn(CCCCCC)nn3)S(=O)(=O)C2)CC1 (stereo unspecified) | 0.5 | inactive |  |
| c1ccc2c(c1)nnn2-c1ccncc1 | 0.8 | inactive |  |
| COc1ccccc1CNC(=O)c1cc(=O)c2ccccc2o1 | 1 | inactive |  |
| CC(NC(=O)COC(=O)CCC(=O)c1ccc(Cl)cc1)c1ccccc1 (stereo unspecified) | 0.8 | inactive |  |
| CN(CC(=O)Nc1cccc(F)c1)C(=O)CC1CCCC1 | 0.8 | inactive |  |
| Cc1ccc(S(=O)(=O)N(C)c2nc3ccccc3n3c(C(C)C)nnc23)cc1 | 2 |  | 94.1% (active) |
| Cn1cc(C2OC(=O)c3ccccc32)c2ccccc21 (stereo unspecified) | 1.6 | inactive |  |
| Cc1ccc(Oc2nc3ccccc3n3c(C)nnc23)cc1 | 5.3 | inactive |  |
| CC(=O)c1ccc(S(=O)(=O)N2CCN(c3nc4c(C)c(C)ccc4cc3C#N)CC2)cc1 | 0.3 | inactive |  |
| CC(C)(C)CC(=O)Nc1nc(C(N)Cc2ccc(C(F)(F)F)cc2)cs1 (stereo unspecified) | 0.2 | inactive |  |
| CN(C)CCCNC(=O)/C=C/c1ccc(OCc2c(F)cccc2Cl)cc1 | 0.3 | inactive |  |
| COc1cc(N2CCCC2)c(OC)cc1/C=C(/C#N)c1cccc(Br)c1 | 15 |  | 258% (active) |
| O=C(CCC(=O)c1ccccc1)NCc1cccc(C(F)(F)F)c1 | 0.7 | inactive |  |
| CC1(C(=O)OCC(=O)Nc2ncc(Cl)cc2Cl)CC1(Cl)Cl (stereo unspecified) | 0.3 | inactive |  |
| O=C(Nc1cccc(F)c1)c1cc(-c2ccco2)nc2ccccc12 | 0.5 | inactive |  |
| OC(c1ccccc1)c1nc(-c2cnc3ccccc3c2)cs1 (stereo unspecified) | 0.6 | inactive |  |
| N#C/C(=C/c1ccc(N2CCCCC2)o1)C(=O)NCCc1c[nH]c2ccccc12 | 3.1 |  | 118% (active) |
| COc1cc(/C=N/O)cc(Br)c1OCc1cccc(Cl)c1 | 0.1 | inactive |  |
| CCOc1ccc(/C=C(/C#N)c2nnc(N3CCOCC3)n2-c2ccccc2)cc1OC | 0.8 | inactive |  |
| CCCCOCCCNC(=O)C[C@@H]1C[C@@]2(C(=O)OC)CCCCC=C2N(CCC2=CCCCC2)C1=O | 1.3 | inactive |  |

| SMILES | GFP+ MAC1+ double positive [%] | outcome | normalized GFP-positive differentiation |
| --- | --- | --- | --- |
| CO[C@@H]1CN(C)C(=O)c2cc(NC(=O)Nc3cc(F)ccc3F)ccc2OC[C@H](C)N(C(=O)c2ccccn2)C[C@@H]1C | 1.3 | inactive |  |
| COC(=O)[C@]12CCCCC=C1N(CCC1=CCCCC1)C(=O)[C@H](CC(=O)NCC1CCCCC1)C2 | 1.7 | inactive |  |
| Cc1ccc(N2C(=O)c3ccccc3C2(O)c2ncc[nH]2)cc1 (stereo unspecified) | 1.1 | inactive |  |
| CN[C@H]1C[C@H]2c3cc(Oc4ccccc4C)ccc3CCN2C(=O)[C@H]1[C@H](C)O | 0.2 | inactive |  |
| CCCN(CCC)c1nc2c(C)cccn2c(=O)c1/C=C1/SC(=S)N(Cc2ccco2)C1=O | 9.4 |  | 389% (active) |
| CC1=C(C(N)=O)C(c2ccc(F)cc2)n2nc(CCCO)nc2N1 (stereo unspecified) | 1 | inactive |  |
| CSCCC(C(=O)NC(C)(C)C)n1c(-c2ccccc2)nc2ccccc21 (stereo unspecified) | 4 | inactive |  |
| O=C(CC[C@H]1O[C@@H](n2ccc(=O)[nH]c2=O)[C@H](O)[C@@H]1O)N[C@H](Cc1ccccc1)C(=O)NCCCN1CCCC1=O | 0.7 | inactive |  |
| CCOC(=O)CNC(=O)c1nn(-c2cccc(OC)c2)c(=O)c2ccccc12 | 0.7 | inactive |  |
| O=C(c1ccco1)N1CCN(C(=O)C2CC(c3ccc(Cl)c(Cl)c3)=NO2)CC1 (stereo unspecified) | 0.9 | inactive |  |
| CCOC(=O)C1=CC[C@@H](c2ccncc2)N(S(=O)(=O)c2ccc(C)cc2)C1 | 1.2 | inactive |  |
| CCOP(=O)(OCC)C(Cc1ccccc1)N=C(c1ccccc1)c1ccccc1 (stereo unspecified) | 1 | inactive |  |
| FC(F)(F)Oc1ccccc1C(c1nnnn1C1CCCCC1)N1CCN(C/C=C/c2ccccc2)CC1 (stereo unspecified) | 1.6 | inactive |  |
| COC(=O)c1ccc(-c2noc(CN(Cc3ccccn3)CC3CCCO3)n2)cc1 (stereo unspecified) | 0.3 | inactive |  |
| CCC1CCCCN1S(=O)(=O)Cc1ccccc1Cl (stereo unspecified) | 3 |  | 98.8% (active) |
| COc1ccc(-c2cc(NC=O)c3ncc(-c4ccccc4)n3c2)cc1OC | 3.3 | inactive |  |
| N#C/C(=C\C1=C(N2CCOCC2)C(=C\c2ccccc2)/CC1)C(=O)Nc1ccccc1F | 11.3 |  | 127% (active) |
| Cc1ccc(-c2c(N)nc3ncccn23)cc1 | 1.5 | inactive |  |
| CCCCC[C@@H]1C=C(C(=O)OCC)[C@H](c2ccccc2)N1S(=O)(=O)c1ccc(C)cc1 | 0.5 | inactive |  |
| COc1cc(N=Cc2c(O)c3ccccc3oc2=O)c(OC)cc1Cl | 12 |  | 239% (active) |

| SMILES | GFP+ MAC1+ double positive [%] | outcome | normalized GFP-positive differentiation |
| --- | --- | --- | --- |
| Cc1ccc2nc(NC(=O)CSc3nc(=O)n(CCCN(C)C)c4c3CCC4)sc2c1 | 1.3 | inactive |  |
| Nc1nc2c(Br)ccc(Br)c2cc1C(=O)NCCc1ccccc1 | 0.7 | inactive |  |
| COc1ccc(CNC(=O)c2nnn(CC(=O)Nc3cc(C)cc(C)c3)c2N)cc1 | 0.5 | inactive |  |
| CCC(=O)c1ccc(OCC(=O)OCC(=O)N2CCc3ccccc3C2)cc1 | 0.4 |  | 6.6% (active) |
| CC(C)(C)SCCNC(=O)c1cccc([N+](=O)[O-])c1 | 1.8 | inactive |  |
| CCOC(=O)c1c(-c2cccc(C)c2)csc1NC(=O)c1c(-c2ccccc2)noc1C | 15.3 |  | 89% (active) |
| CC1CCCN(C(=O)c2cc(-c3ccco3)nc3ccccc23)C1 (stereo unspecified) | 0.2 | inactive |  |
| Cc1cnc(C(=O)N2CCCC(N3CCN(c4ccccc4F)CC3)C2)cn1 (stereo unspecified) | 6.8 | inactive |  |
| CCOc1cc(-c2nc3cc(C)ccn3c2NCC2CCCO2)ccc1O (stereo unspecified) | 0.6 | inactive |  |
| CNc1nc(=O)n(C2CCCO2)cc1C (stereo unspecified) | 23.7 |  | 172% (active) |
| Clc1cccc(Cc2c(-c3cccc(Cl)c3)nc3ccc(Cl)cn23)c1 | 0.4 | inactive |  |
| COC(=O)c1ccc2nc(-c3ccccc3)c(Cc3ccc(OC)cc3C)n2c1 | 1.4 | inactive |  |
| Cc1nc2cc(NC(=O)Nc3cccc(F)c3)ccc2n1C | 0.6 | inactive |  |
| N#Cc1ccc(C(C(=O)NCc2ccccc2)n2c(=O)c(-c3ccco3)nc3ccccc32)cc1 (stereo unspecified) | 2.4 | inactive |  |
| CC(C)(C)NC(=O)C(CCc1ccccc1)n1c(=O)c(-c2ccccc2)nc2ccccc21 (stereo unspecified) | 3.2 | inactive |  |
| COc1ccc(Cn2c(=S)[nH]c3cc(C(=O)N4CCCCC4)ccc3c2=O)cc1 | 0.2 | inactive |  |
| CC(C)c1ccc(-c2noc(C3CCCN(S(C)(=O)=O)C3)n2)cc1 (stereo unspecified) | 2.8 | inactive |  |
| COc1ccc(-c2ccc(C(=O)NCCN3CCOCC3)c3occc23)c(C)c1 | 1 | inactive |  |
